Results as given in PubChem BioAssay AID1159580 (chemical genetic matrix, 2015).
The whole screen tested about 5,500 compounds, of which about 2,000 (36%) were called active. Not shown: some 18% with an inconclusive outcome. Cut-off read from the data, not from the text of the source: active = normalized growth mostly below about 0.91 (no sharp cut-off); inconclusive = no clear call, values can overlap the other calls; inactive = mostly above about 0.92. Some of the results follow.

Test: chemical genetic growth profiling, strain panel (AID 1159580);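 note: tested at 20 µM; growth read once vehicle control cultures reached saturation at 30 °C; 1 = growth at the plate median or of vehicle wells; lower values mean less growth of the strain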
Conditions: S. cerevisiae deletion strains, growth OD

Measured: normalized growth

COc1[nH]c2ccc(F)cc2c1C(=O)OCC1CCN(CCNS(C)(=O)=O)CC1
inactive: locus YAL040C, strain CLN3, active compounds read low 0.958 | locus YCL061C, strain MRC1 (second series), active compounds read low 0.994 | locus YDR150W, strain NUM1, active compounds read low 0.986 | locus YDR363W, strain ESC2, active compounds read low 0.995 | locus YER002W, strain NOP16, active compounds read low 1.01 | locus YGR078C, strain PAC10, active compounds read low 1.02 | locus YJR075W, strain HOC1, active compounds read low 1.01 | locus YNL153C, strain GIM3, active compounds read low 1.01 | locus YNL175C, strain NOP13, active compounds read low 1 | locus YNL197C, strain WHI3, active compounds read low 1.02 | locus YNL224C, strain SQS1, active compounds read low 1.01 | locus YOR083W, strain WHI5 (second series), active compounds read low 0.993 | locus YPL241C, strain CIN2, active compounds read low 1.01
